Compounds without any hit were thinned out: in the full panel of roughly 83,000, 20% have a hit.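 In brief: 96-well plates, 48 h treatment, single concentration, percent growth endpoint.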 The source made the active and inactive calls. The calls were made as follows: active = growth percent below 10; inactive = the rest.
test system: MDA-MB-468 breast; test: NCI-60 one-dose screen, 48 h (100 = growth as untreated, 0 = no growth, -100 = all killed); conditions: 10 µM unless noted

Structure (SMILES) | growth
COc1ccc(C2=NNC(c3cc(Cc4ccc(O)c(C5CC(c6ccc(OC)cc6)=NN5)c4)ccc3O)C2)cc1 (stereo not given) | 65% (inactive)
COc1cccc2c1C(=O)c1c(O)c3c(c(O)c1C2=O)C[C@](O)(C(=O)CO)C[C@H]3O[C@@H]1C[C@@H](NC(=O)CCCN(C)C2(c3ccc(F)cc3)CC3CCC2C3)[C@H](O)[C@@H](C)O1 (stereo not given in full) | -82.4% (active)
COc1ccc(Cc2cnc(NC(=O)c3sc4ccccc4c3Cl)s2)cc1 | 23.5% (inactive)
COc1ccc(-c2cc(-c3nnc(SCC(=O)Nc4ccc(C(C)=O)cc4)o3)c3ccccc3n2)cc1 | 45.5% (inactive)
CSc1nnc2c(=O)n(C)c(=O)n(C)c2n1 | 108% (inactive)
